The values that follow come from PubChem BioAssay (NCI).

The panel holds about 83,000 compounds, 20% with a hit somewhere; the sample as a whole holds those more often.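 How to read the values: 0–100, growth inhibition (40 = 60% inhibited); 0, no net growth; -100 to 0, cell death (-40 = 40% of starting cells died; -100 = all dead).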 A number with no mark means an inactive call. The source made the active and inactive calls. Rule for the calls: active = growth percent below 10; inactive = the rest.

Among the test systems are NCI-H23 lung; NCI-H226 lung; NCI-H322M lung; HOP-62 NSCLC; NCI-H460 lung; HOP-92 NSCLC; NCI-H522 lung; A549/ATCC NSCLC; 786-0 renal; COLO 205 colon; DU-145 prostate; K-562 leukemia; MALME-3M melanoma; MDA-MB-231 breast; RXF 393 renal; SF-268 CNS; SF-295 CNS; SF-539 CNS; UACC-257 melanoma; M14 melanoma.
Holding throughout (assay): NCI-60 one-dose screen, 48 h (100 = growth as untreated, 0 = no growth, -100 = all killed)
Settings in all cases: 10 µM unless noted

With `COC(=O)C(c1ccccc1)C(CC(=O)c1ccccc1)c1ccccc1` (stereo not given), the growth with NCI-H23 lung was 78.3%; with NCI-H226 lung, 75.1%; in the test with NCI-H322M lung it was 75.6%; in the test on HOP-62 NSCLC, 91.4%; in the test on NCI-H460 lung, 109%; in the test with HOP-92 NSCLC it was 62.6%. In addition, the growth is 61.9% with NCI-H522 lung; 95.4% in the test with A549/ATCC NSCLC; 106% with 786-0 renal; 105% in the test with COLO 205 colon; 95.8% in the test with DU-145 prostate; 73.1% with K-562 leukemia. For the same compound, the growth in the test on MALME-3M melanoma was 69.7%; with MDA-MB-231 breast it was 98.1%; with RXF 393 renal, 80.9%; in the test on SF-268 CNS it was 83.8%; with SF-295 CNS it was 79.9%; in the test with SF-539 CNS, 98.6%. Further, the growth was 101% in the test with UACC-257 melanoma and 103% with M14 melanoma.
Regarding `C=C1C(=O)O[C@H]2[C@H]1CC/C(CNC(=O)/C=C/c1ccccc1F)=C\CC[C@@]1(C)O[C@@H]21`, the growth with NCI-H23 lung was 64.8%; in the test on NCI-H226 lung, 71.9%; in the test on NCI-H322M lung it was 73.9%; in the test with HOP-62 NSCLC it was 74.5%; in the test with NCI-H460 lung, 56.2%; with HOP-92 NSCLC, -28.2% (active). The growth is -73.5% (active) in the test with NCI-H522 lung; 52.9% in the test on A549/ATCC NSCLC; -58.4% (active) in the test on 786-0 renal; -45% (active) in the test on COLO 205 colon; 4.9% (active) with DU-145 prostate; 2.05% (active) in the test on K-562 leukemia. Also, the growth in the test on MALME-3M melanoma was -43.9% (active); in the test with MDA-MB-231 breast, 16.9%; in the test with RXF 393 renal, -90.5% (active); in the test with SF-268 CNS, 47.4%; with SF-295 CNS it was 75.1%; with SF-539 CNS, -50.4% (active). The growth in the test with UACC-257 melanoma is -6.45% (active); in the test with M14 melanoma it was -32.5% (active).
For the compound `NC(=S)N/N=C/c1ccc(OC(=O)COc2cc(Cl)c(Cl)cc2Cl)cn1`, the growth with NCI-H23 lung was 28.1%; in the test on NCI-H226 lung, 84.6%; in the test with NCI-H322M lung, 57.2%; in the test with HOP-62 NSCLC, 85.6%; with NCI-H460 lung it was 79.9%; with HOP-92 NSCLC, 48.6%. Further, the growth in the test with NCI-H522 lung was 23.8%; in the test on A549/ATCC NSCLC, 107%; in the test on 786-0 renal, 19.9%; in the test with COLO 205 colon, 117%; in the test with DU-145 prostate it was 36.4%; with K-562 leukemia, 48.6%. Further, the growth in the test with MALME-3M melanoma was 75.7%; with MDA-MB-231 breast it was 82.6%; in the test with RXF 393 renal it was 50.1%; in the test on SF-268 CNS, 41.2%; in the test on SF-295 CNS, 134%; with SF-539 CNS it was 29.5%. Further, the growth is 78.9% with UACC-257 melanoma and 41.2% in the test on M14 melanoma.
For `COc1ccc(/C(=C\c2ccccc2)C(=O)O)cc1OC`, the growth with NCI-H23 lung is 93.6%; with NCI-H226 lung, 83.5%; in the test on NCI-H322M lung, 98%; with HOP-62 NSCLC, 2.18% (active); with NCI-H460 lung, 101%; in the test with HOP-92 NSCLC it was 97.9%. The growth with NCI-H522 lung is 101%; with A549/ATCC NSCLC, 102%; in the test on 786-0 renal, 104%; with COLO 205 colon it was 100%; with DU-145 prostate it was 108%; in the test on K-562 leukemia, 134%. Also, the growth was 95.9% in the test on MALME-3M melanoma; 89.1% in the test on MDA-MB-231 breast; 104% in the test with RXF 393 renal; 103% in the test with SF-268 CNS; 101% in the test on SF-295 CNS; 103% in the test on SF-539 CNS. Besides, the figures for the growth with UACC-257 melanoma and in the test with M14 melanoma were 99.2% and 98.3%, respectively.
On to `CCCCCCCC(=O)Nc1nc2[nH]c(CN3CCN(Cc4cccc(I)c4)CC3)c(CN3CCN(Cc4cccc(I)c4)CC3)c2c(=O)[nH]1`, for which the growth was -24.5% (active) with NCI-H23 lung; 66.4% in the test on NCI-H226 lung; -60% (active) with NCI-H322M lung; -88.6% (active) with HOP-62 NSCLC; -75% (active) with NCI-H460 lung; -67.3% (active) in the test on HOP-92 NSCLC. Also, the growth was -58.8% (active) with NCI-H522 lung; -81.6% (active) in the test with A549/ATCC NSCLC; -98% (active) in the test on 786-0 renal; -81.2% (active) in the test with COLO 205 colon; -83.5% (active) in the test with DU-145 prostate; -43.8% (active) in the test on K-562 leukemia. Besides, the growth in the test with MALME-3M melanoma is -49.9% (active); with MDA-MB-231 breast it was -89.8% (active); with RXF 393 renal it was -96.1% (active); in the test with SF-268 CNS it was -82.9% (active); in the test on SF-295 CNS it was -69.5% (active); with SF-539 CNS it was -89.4% (active). Besides, the results for the growth in the test on UACC-257 melanoma and in the test on M14 melanoma were -33% (active) and -56.6% (active), respectively.
As to `BrC(Br)(Br)c1cnc2ccccc2n1`, the growth in the test on NCI-H23 lung was 64.2%; with NCI-H226 lung, 21.3%; in the test with NCI-H322M lung, 74.9%; with HOP-62 NSCLC it was 60%; with NCI-H460 lung, 8.61% (active); in the test with HOP-92 NSCLC, 7.52% (active). Moreover, the growth with NCI-H522 lung was -61.3% (active); with A549/ATCC NSCLC, 34.6%; in the test with 786-0 renal, 67.7%; in the test with COLO 205 colon it was -86.4% (active); in the test with DU-145 prostate, 4.36% (active); in the test with K-562 leukemia, 1.19% (active). Also, the growth in the test with MALME-3M melanoma is -10.4% (active); with MDA-MB-231 breast it was 46%; with RXF 393 renal, -31.5% (active); in the test on SF-268 CNS it was 54.5%; in the test on SF-295 CNS, 74.3%; with SF-539 CNS it was 27.2%. The growth with UACC-257 melanoma is 39.9%; in the test with M14 melanoma it was 42.9%.
For `CCOC(=O)N1CCN(CCCCl)CC1`, the growth with NCI-H23 lung was 103%; with NCI-H226 lung, 102%; in the test on NCI-H322M lung, 101%; with HOP-62 NSCLC, 109%; in the test with NCI-H460 lung it was 105%; in the test with HOP-92 NSCLC, 95%. Further, the growth in the test with NCI-H522 lung is 95.4%; in the test on A549/ATCC NSCLC it was 94.8%; in the test with 786-0 renal it was 98.4%; in the test on COLO 205 colon, 113%; in the test with DU-145 prostate, 115%; with K-562 leukemia, 96.2%. Moreover, the growth is 102% in the test on MALME-3M melanoma; 100% with MDA-MB-231 breast; 118% in the test with RXF 393 renal; 104% with SF-268 CNS; 98.8% in the test on SF-295 CNS; 97.7% with SF-539 CNS. For the same compound, the growth is 96.6% in the test on UACC-257 melanoma and 101% in the test with M14 melanoma.
`O=C(c1ccccc1)N1N=C(c2ccc(-n3ccc(C(F)(F)F)n3)cc2)CC1c1ccc[nH]1` (stereo not given): the growth is 96.4% in the test on NCI-H23 lung; 95.1% with NCI-H226 lung; 80.6% with NCI-H322M lung; 105% in the test on HOP-62 NSCLC; 100% in the test on NCI-H460 lung; 113% in the test with HOP-92 NSCLC. Also, the growth was 76.5% in the test with NCI-H522 lung; 82% with A549/ATCC NSCLC; 87.3% in the test with 786-0 renal; 101% in the test with COLO 205 colon; 104% in the test with DU-145 prostate; 65.1% with K-562 leukemia. Further, the growth is 93.6% in the test on MALME-3M melanoma; 97.6% with MDA-MB-231 breast; 97.1% in the test with RXF 393 renal; 98.6% with SF-268 CNS; 97.1% with SF-295 CNS; 92.6% with SF-539 CNS. In addition, the growth in the test with UACC-257 melanoma was 90.1%; with M14 melanoma, 79%.
